Here are results for seven sequences from paper PMC8384837, “Expanding the binding specificity for RNA recognition by a PUF domain”.

Common to all, as to assay: yeast three-hybrid, YBZ-1, SC-Leu-His + 0.5 mM 3-AT, 4 days
Settings in all cases: tags: N-Gal4 AD-HA kept; label: inside an RPR1-promoter hybrid RNA with tandem MS2 sites; ssRNA

One test deals with PUM1 PUF domain R5-PFP (Homo sapiens, UniProt Q14671 828-1176, C1007P;R1008F;Q1011P). The procedure, abridged: (§1)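 The interaction score is the log change in variant frequency from input to selection. Scores were computed in log2 with a pseudocount of 1 for absent variants, using Illumina sequencing of PCR-amplified repeat regions. The input came from four days on SC-Leu and the selection from four days on SC-Leu-His + 0.5 mM 3-AT. The cells were strain YBZ-1 (LexA–MS2 coat fusion, HIS3 reporter) co-expressing Pumilio-1 PUF domain libraries and matching RNA elements from a centromeric plasmid.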

Another test concerns the target PUM1 PUF domain R5-TRL (Homo sapiens, UniProt Q14671 828-1176, C1007T;Q1011L). The procedure, abridged: as §1
Another test addresses PUM1 PUF domain R3-PYL (Homo sapiens, UniProt Q14671 828-1176, C935P;R936Y;Q939L). Put shortly:
as §1

A further test has as its target PUM1 PUF domain R4-GMG (Homo sapiens, UniProt Q14671 828-1176, N971G;H972M;Q975G). The procedure, abridged:
as §1

For the next test, the target named is T1, PUM1 PUF domain R6-THR (Homo sapiens, UniProt Q14671 828-1176, N1043T;Y1044H;Q1047R).
T1 sequence: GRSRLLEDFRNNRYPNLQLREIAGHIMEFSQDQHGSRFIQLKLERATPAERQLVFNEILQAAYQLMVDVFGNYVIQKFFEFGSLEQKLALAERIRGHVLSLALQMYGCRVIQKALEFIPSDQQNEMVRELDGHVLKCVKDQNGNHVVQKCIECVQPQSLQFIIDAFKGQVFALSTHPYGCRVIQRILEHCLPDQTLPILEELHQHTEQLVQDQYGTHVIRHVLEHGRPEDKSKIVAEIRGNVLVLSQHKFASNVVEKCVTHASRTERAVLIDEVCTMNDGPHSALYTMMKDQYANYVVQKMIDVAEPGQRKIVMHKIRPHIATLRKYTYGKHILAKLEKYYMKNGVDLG
The procedure, abridged: as §1

Another test concerns the target PUM1 PUF domain R5-KRM (Homo sapiens, UniProt Q14671 828-1176, C1007K;Q1011M). Put shortly: as §1
A further test has as its target PUM1 PUF domain R8-PWN (Homo sapiens, UniProt Q14671 828-1176, N1122P;Y1123W;Q1126N). The procedure, abridged: as §1
The next test deals with PUM1 PUF domain R8-KWC (Homo sapiens, UniProt Q14671 828-1176, N1122K;Y1123W;Q1126C). The procedure, abridged: as §1
Sequence of PUM1 PUF domain R8-KWC (Q14671 828-1176 N1122K/Y1123W/Q1126C): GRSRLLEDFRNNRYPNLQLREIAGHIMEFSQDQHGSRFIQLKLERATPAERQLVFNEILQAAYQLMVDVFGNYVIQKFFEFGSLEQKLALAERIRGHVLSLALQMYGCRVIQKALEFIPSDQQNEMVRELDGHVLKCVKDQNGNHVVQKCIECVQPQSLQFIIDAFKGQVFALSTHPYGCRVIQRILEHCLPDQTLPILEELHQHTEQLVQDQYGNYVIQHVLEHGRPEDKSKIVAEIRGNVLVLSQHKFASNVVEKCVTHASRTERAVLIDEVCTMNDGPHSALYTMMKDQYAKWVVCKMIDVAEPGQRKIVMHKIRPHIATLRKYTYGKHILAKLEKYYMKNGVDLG
The target in another test is PUM1 PUF domain R5-SNS (Homo sapiens, UniProt Q14671 828-1176, C1007S;R1008N;Q1011S). The procedure, abridged:
as §1

The target of the next test is PUM1 PUF domain R4-VNG (Homo sapiens, UniProt Q14671 828-1176, N971V;H972N;Q975G). The procedure, abridged:
as §1

The target in a further test is PUM1 PUF domain R4-FNH (Homo sapiens, UniProt Q14671 828-1176, N971F;H972N;Q975H). Put shortly: as §1
Sequence of PUM1 PUF domain R4-FNH (Q14671 828-1176 N971F/H972N/Q975H): as the sequence (Q14671 828-1176 N1122K/Y1123W/Q1126C) above, with N144F, H145N, Q148H, K295N, W296Y, C299Q counted along it
In the next test the target is PUM1 PUF domain R3-FRD (Homo sapiens, UniProt Q14671 828-1176, C935F;Q939D). The procedure, abridged:
as §1

A further test has as its target PUM1 PUF domain R3-LWD (Homo sapiens, UniProt Q14671 828-1176, C935L;R936W;Q939D). The procedure, abridged: as §1
For the next test, the target named is PUM1 PUF domain R3-FQC (Homo sapiens, UniProt Q14671 828-1176, C935F;R936Q;Q939C). The procedure, abridged:
as §1

In the next test the target is PUM1 PUF domain R1-QYK (Homo sapiens, UniProt Q14671 828-1176, S863Q;R864Y;Q867K). Put shortly:
as §1

The target of a further test is PUM1 PUF domain R3-RPV (Homo sapiens, UniProt Q14671 828-1176, C935R;R936P;Q939V). The procedure, abridged: as §1
Sequence of PUM1 PUF domain R3-RPV (Q14671 828-1176 C935R/R936P/Q939V): as the sequence (Q14671 828-1176 N1122K/Y1123W/Q1126C) above, with C108R, R109P, Q112V, K295N, W296Y, C299Q counted along it

Sequence of PUM1 PUF domain R5-KRM (Q14671 828-1176 C1007K/Q1011M): as the sequence (Q14671 828-1176 N1122K/Y1123W/Q1126C) above, with C180K, Q184M, K295N, W296Y, C299Q counted along it
Sequence of PUM1 PUF domain R3-LWD (Q14671 828-1176 C935L/R936W/Q939D): as the sequence (Q14671 828-1176 N1122K/Y1123W/Q1126C) above, with C108L, R109W, Q112D, K295N, W296Y, C299Q counted along it
Sequence of PUM1 PUF domain R5-SNS (Q14671 828-1176 C1007S/R1008N/Q1011S): as the sequence (Q14671 828-1176 N1122K/Y1123W/Q1126C) above, with C180S, R181N, Q184S, K295N, W296Y, C299Q counted along it
Sequence of PUM1 PUF domain R1-QYK (Q14671 828-1176 S863Q/R864Y/Q867K): as the sequence (Q14671 828-1176 N1122K/Y1123W/Q1126C) above, with S36Q, R37Y, Q40K, K295N, W296Y, C299Q counted along it
Sequence of PUM1 PUF domain R3-FQC (Q14671 828-1176 C935F/R936Q/Q939C): as the sequence (Q14671 828-1176 N1122K/Y1123W/Q1126C) above, with C108F, R109Q, Q112C, K295N, W296Y, C299Q counted along it

For the sequence “GGCUAGAACUAGUGGAUCCCCCGGCGCCCGGCGGCUCGAGCCCGGGUAAGUGUAAAUAGUCUGCAUGCCGCCGGGCGCCAUGCCUGCAGGUCGACUCUAGAAAACAUG”, the binding signal in the test with PUM1 PUF domain R5-PFP was 4.69 log2 enrichment (interaction score); with PUM1 PUF domain R5-TRL, 3.3 log2 enrichment (interaction score); with PUM1 PUF domain R3-PYL, 5.55 log2 enrichment (interaction score); with PUM1 PUF domain R4-GMG, 1.25 log2 enrichment (interaction score); with PUM1 PUF domain R6-THR it was 3.12 log2 enrichment (interaction score); with PUM1 PUF domain R5-KRM, 2.19 log2 enrichment (interaction score).

For “GGCUAGAACUAGUGGAUCCCCCGGCGCCCGGCGGCUCGAGCCCGGGUAAGCGUAAAUAGUCUGCAUGCCGCCGGGCGCCAUGCCUGCAGGUCGACUCUAGAAAACAUG”, the binding signal in the test with PUM1 PUF domain R8-PWN was 3.44 log2 enrichment (interaction score); with PUM1 PUF domain R8-KWC it was 4.87 log2 enrichment (interaction score).

With “GGCUAGAACUAGUGGAUCCCCCGGCGCCCGGCGGCUCGAGCCCGGGUAAGUGUUAAUAGUCUGCAUGCCGCCGGGCGCCAUGCCUGCAGGUCGACUCUAGAAAACAUG”, the binding signal is 2.18 log2 enrichment (interaction score) with PUM1 PUF domain R5-TRL, 3.23 log2 enrichment (interaction score) in the test with PUM1 PUF domain R5-SNS and 3.73 log2 enrichment (interaction score) with PUM1 PUF domain R5-KRM.

On to “GGCUAGAACUAGUGGAUCCCCCGGCGCCCGGCGGCUCGAGCCCGGGUAAGUGUAUAUAGUCUGCAUGCCGCCGGGCGCCAUGCCUGCAGGUCGACUCUAGAAAACAUG”, for which the results for the binding signal with PUM1 PUF domain R4-GMG, with PUM1 PUF domain R4-VNG and with PUM1 PUF domain R4-FNH were 2.85 log2 enrichment (interaction score), 2.54 log2 enrichment (interaction score) and 5.93 log2 enrichment (interaction score), respectively.

In the case of “GGCUAGAACUAGUGGAUCCCCCGGCGCCCGGCGGCUCGAGCCCGGGUAAGUGUAAGUAGUCUGCAUGCCGCCGGGCGCCAUGCCUGCAGGUCGACUCUAGAAAACAUG”, the binding signal is 5.68 log2 enrichment (interaction score) with PUM1 PUF domain R3-FRD, 4.02 log2 enrichment (interaction score) with PUM1 PUF domain R3-LWD and 3.36 log2 enrichment (interaction score) with PUM1 PUF domain R3-FQC.

Take “GGCUAGAACUAGUGGAUCCCCCGGCGCCCGGCGGCUCGAGCCCGGGUAAGUGUAAAUCGUCUGCAUGCCGCCGGGCGCCAUGCCUGCAGGUCGACUCUAGAAAACAUG”: the binding signal with PUM1 PUF domain R1-QYK is 6.38 log2 enrichment (interaction score).

For the sequence “GGCUAGAACUAGUGGAUCCCCCGGCGCCCGGCGGCUCGAGCCCGGGUAAGUGUAAUUAGUCUGCAUGCCGCCGGGCGCCAUGCCUGCAGGUCGACUCUAGAAAACAUG”, the results for the binding signal in the test with PUM1 PUF domain R3-LWD and with PUM1 PUF domain R3-RPV were 1.73 log2 enrichment (interaction score) and 2.55 log2 enrichment (interaction score), respectively.
